# Sm TGR block – qHTS Assay for the Inhibitors of Schistosoma Mansoni Peroxiredoxins; Schistosoma mansoni thioredoxin glutathione reductase (TGR), Q962Y6; purified TGR, DTNB reduction, TNB absorbance 405 nm; Potency, µM (titrated, usually from 114 µM), for inactives: at the top dose activity change, negative = inhibition, hits mostly inhibitors; actives 3% (n = 360,000); AID 485364, 2010; further: on the % scale 0 is the no-effect control and ±100 the full control effect; nearly all actives have a fitted effect of over 60% in size
#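 TGR 20 nM + NADPH 100 uM (dispensed conc.), cpd preinc 15 min RT; start with NADPH (500 uM addition) then DTNB (15 mM addition). Kinetic TNB absorbance, 405 nm filter. Four-parameter Hill fit across titration.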
# SARS PLpro yeast – qHTS of Yeast-based Assay for SARS-CoV PLP; S. cerevisiae expressing SARS-CoV PLpro, growth rescue; Potency, µM (top dose mostly 32.9 µM), for inactives: at the highest dose activity, positive = growth rescue, usual class: activators; actives 0.19% (n = 330,000); AID 485353, 2010; calls by dose curve; further: 0% is about no effect; nearly all actives have a fitted effect of over 55% in size
# Pf growth 96h – Primary qHTS for delayed death inhibitors of the malarial parasite plastid, 96 hour incubation. P. falciparum luciferase reporter growth, 96 h. Potency, µM (highest dose often 28.7 µM), for the others: at the top dose activity change, negative = inhibition, actives largely listed as inhibitors. actives 6.9% (n = 320,000); further: on the % scale 0 is the no-effect control and ±100 the full control effect
#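 Readout is luminescence from an integrated firefly luciferase in P. falciparum. Red cells, 2% hematocrit and 0.05% parasitemia final, were cultured with compound through two parasite generations (96 hours) at 37 C, 5% CO2.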
# Pf growth 48h – Primary qHTS for delayed death inhibitors of the malarial parasite plastid, 48 hour incubation. P. falciparum luciferase growth in erythrocytes, 48 h. actives 5.9% (n = 310,000). Potency, µM (series often up to 28.7 µM), for the others: at the top dose activity change, negative = inhibition, hits mostly inhibitors; further: on the % scale 0 is the no-effect control and ±100 the full control effect
#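 Luciferase-expressing parasites in RBCs, 2% Hct / 0.1% parasitemia final; RPMI 1640 + 0.5% Albumax; 37 C, 5% CO2, one generation; luminescence read-out, lower signal = inhibition.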
# AmpC detergent – qHTS Inhibitors of AmpC Beta-Lactamase (assay with detergent) | P00811 | AmpC hydrolysis of nitrocefin, absorbance 480 nm, 0.01% Triton | Potency, µM (doses to about 114 µM), inactives show top-dose activity change, negative = inhibition, hits mostly inhibitors | actives 0.041% (n = 370,000);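 further: 0% = no-compound wells and -100% = no-enzyme wells; nearly all actives have a fitted effect of over 25% in size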
# Target sequence (P00811 whole entry, looked up): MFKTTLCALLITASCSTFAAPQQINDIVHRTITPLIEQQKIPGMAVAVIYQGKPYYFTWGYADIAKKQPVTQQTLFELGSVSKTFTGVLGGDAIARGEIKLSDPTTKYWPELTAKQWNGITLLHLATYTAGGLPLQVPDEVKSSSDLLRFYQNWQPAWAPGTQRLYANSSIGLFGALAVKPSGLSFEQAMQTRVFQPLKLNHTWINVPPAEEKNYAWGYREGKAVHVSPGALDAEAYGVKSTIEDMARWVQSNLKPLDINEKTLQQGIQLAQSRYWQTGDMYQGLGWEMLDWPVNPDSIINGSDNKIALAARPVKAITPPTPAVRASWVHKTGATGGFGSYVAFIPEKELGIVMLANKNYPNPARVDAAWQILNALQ
#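 20 mM phosphate pH 7.0 + 0.01% (detergent screen) or 0.0001% Triton X-100; 5.3 nM AmpC reagent; cpd preinc 15 min RT; nitrocefin (800 uM stock) to start; A480 q20 s × 4 min; Activity was normalised to no-enzyme and no-compound control wells.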
# AmpC no deterg – qHTS Inhibitors of AmpC Beta-Lactamase (assay without detergent); P00811; AmpC nitrocefin hydrolysis, absorbance 480 nm, 0.0001% Triton; Potency, µM (series often up to 57.1 µM), for the others: at the top dose activity change, negative = inhibition, usual class: inhibitors; actives 0.52% (n = 330,000);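 further: plate controls were no compound for no effect and no enzyme for full effect; nearly all actives have a fitted effect of over 20% in size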
#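 AmpC (5.3 nM in the dispensed reagent) in 20 mM phosphate pH 7.0 with 0.01% (detergent screen) or 0.0001% Triton X-100 was preincubated with compounds for 15 min at room temperature. Nitrocefin was then added from an 800 uM solution, and hydrolysis was followed at 480 nm.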
# Starred values were filed as active, the others as inactive; ? = inconclusive; . = no result given; [ ] = another dose, or the depositor's remark. Compounds with a hit are over-represented: about 12% of the library has one in this group of screens. Unless noted, the call rests on the fitted dose curve; in most records, active means well fitted curve in the direction sought with a large enough effect; inconclusive means small, poorly fitted or top-dose-only effect, or another doubt; inactive means no such curve, though single readings can be large; an effect the other way counts as inactive or inconclusive. Potency means the concentration at half of the fitted maximal effect.
SMILES,Sm TGR block,SARS PLpro yeast,Pf growth 96h,Pf growth 48h,AmpC detergent,AmpC no deterg
COc1ccc(NC(=O)c2oc3ccccc3c2C)cn1,5%,0%,-65%,-11%,5%,11%
COc1ccc(CC(=O)n2[nH]c(=O)cc(C)c2=O)cc1OC,22µM*,0%,0%,?,2%,-12%
CCCCn1c(SCC(=O)OCC)nnc1-c1ccoc1C,8%,8%,.,6%,2%,29%
CC(C(=O)Nc1ccc2c(c1)OCCO2)c1ccc([N+](=O)[O-])cc1 (stereo not given),-10%,12%,21%,3.3µM*,-10%,-22%
COc1ccc(/C=N/NC(=O)c2ccc(C)cc2)cc1CN1CCN(c2ccc(F)cc2)CC1,17%,8%,-13%,14%,?,-14%
O=C1CC(N2CCSCC2)C(=O)N1c1cccc(Br)c1 (stereo not given),45µM*,-18%,1%,?,0%,-14%
C=CCn1c(=O)c2ccccc2n2c(SCc3nc(N)nc(Nc4ccccc4C)n3)nnc12,-4%,4%,?,8.3µM*,?,51%
CCc1ccc(S(=O)(=O)c2cnc3ccc(OC)cc3c2N2CCCC(C)C2)cc1 (stereo not given),2%,.,.,.,?,.
O=C(COC(=O)c1ccccc1Oc1ccccc1)NCc1ccco1,16µM*,3%,-5%,0%,-21%,-14%
Cc1ccc(NC(=O)c2cnc(N3CCCCC3)c3ccccc23)c(C)c1,3%,.,.,.,10%,.
O=C(NCc1cccs1)C1CCN(C(=O)N2CCOc3ccccc32)CC1,35%,.,.,.,-9%,.
COc1cc(C(=O)N(Cc2ccccc2)c2cccc(C)c2)ccc1OC(F)F,-9%,-1%,13µM*,?,9%,31%
COc1ccc(S(=O)(=O)NCC(c2cccnc2)N2CCN(c3ccc(F)cc3)CC2)cc1C (stereo not given),-23%,-35%,237%,4.7µM*,-4%,120%
CN(C)CCNC(=S)Nc1ccc(Br)cc1,-7%,16%,-3%,6%,-14%,-12%
CCC(C)NC(=S)N(Cc1cc2cc(C)ccc2n2nnnc12)CC(C)(C)NC(C)C (stereo not given),2%,9%,4%,?,-2%,-10%
Cc1cc(C(=O)N2CCc3c([nH]c4ccccc34)C2c2cccc(Cl)c2)nn1C (stereo not given),39%,-5%,12µM*,?,12%,53%
Cc1nc2c(-c3ccccc3)c(C)nn2c(C)c1CCC(=O)NCc1ccc(Cl)cc1,2%,.,.,.,6%,.
O=c1ccc2cc(S(=O)(=O)N3CCN(c4ccccc4)CC3)ccc2[nH]1,-22%,6%,21%,40%,-12%,-4%
Cc1ccc(C)c(NC(=O)C(=O)NCCc2c[nH]c3ccccc23)c1,6%,2%,47%,-21%,3%,-30%
CCCCc1cc(=O)oc2cc(C)c(CN3CCCC3)c(O)c12,-6%,0%,105%,4.1µM*,-14%,16µM*
Cc1ccc(CNc2c(C=O)c(=O)[nH]c3ccccc23)cc1,-19%,-7%,?,0%,-12%,-37%
O=C(CCS(=O)(=O)c1ccccc1)N(CCCN1CCOCC1)c1nc2ccc(F)cc2s1,13µM*,7%,117%,69%,-24%,138%
CCc1cccc(NC(=O)Cn2c(=O)n(CCCCCC(=O)NCc3ccc(F)cc3)c(=O)c3sccc32)c1,-9%,.,.,.,-7%,.
CCCC(=O)N1CCc2cc(OC)c(OC)cc2C1COc1ccc2c(C)cc(=O)oc2c1 (stereo not given),7%,.,.,.,3%,.
O=C(N[C@@H](Cc1ccccc1)C(=O)O)c1cccnc1,3%,18%,2.9µM*,.,?,-10%
SMILES,Sm TGR block,SARS PLpro yeast,Pf growth 96h,Pf growth 48h,AmpC detergent,AmpC no deterg
Cc1cc(=O)oc2c(CN(C)Cc3ccccc3)c(O)ccc12,15%,2%,.,?,0%,-21%
CCOC(=O)c1cc(C)n(Cc2cccc(OC)c2OC)c1C,2%,-9%,2.3µM*,?,-18%,28%
O=C(Nc1ccc2c(c1)OCO2)N1CCN(c2ncc(C(F)(F)F)cc2Cl)CC1,-7%,-3%,.,?,4%,-13%
CCS(=O)(=O)c1ncc(Cl)c(C(=O)Nc2ccccc2)n1,7.9µM*,.,.,.,-6%,.
O=C(NCC(c1cccs1)N1CCOCC1)C1CCN(S(=O)(=O)c2cccc(C(F)(F)F)c2)CC1 (stereo not given),5%,0%,10µM*,?,-8%,?
CCCNC(=O)Cn1c(=O)/c(=C\c2ccc(-c3cccc([N+](=O)[O-])c3)o2)s/c1=C\C(=O)C(C)(C)C,-18%,4%,1.3µM*,1.7µM*,-16%,-13%
Fc1ccc(-c2nn(-c3ccc(Cl)cc3)c3c2cnc2ccc(F)cc23)cc1,-2%,.,.,.,10%,.
O=C1C2C3C=CC(C3)C2C(=O)N1c1cccc(N2C(=O)C3C4C=CC(C4)C3C2=O)n1 (stereo not given),-20%,3%,-9%,6%,0%,-2%
Cc1ccc(/C=C2\C(=O)NC(=S)N(c3ccccc3F)C2=O)s1,7.9µM*,-91%,4%,7%,1%,-31%
COc1ccc(NC(=S)NC(=O)c2cccnc2)cc1,22µM*,-5%,?,0%,-8%,-20%
CN(C)CCCNC(=O)CCC1CCCCC1,-5%,2%,.,6%,-6%,-3%
O=C(Nc1cccnc1)c1cc(-c2cccnc2)nc2ccc(Br)cc12,-25%,-2%,1.2µM*,1.2µM*,-7%,-7%
CN(CC(=O)Nc1ccc(F)cc1)c1ccc(S(=O)(=O)N2CCCCC2)cc1[N+](=O)[O-],3%,16%,?,?,?,0%
O=C(OCc1nnc(-c2ccc(Cl)cc2)o1)c1ccncc1,3%,-4%,3%,13%,?,-19%
